Among the test systems are DU-145 prostate; K-562 leukemia; MALME-3M melanoma; MDA-MB-231 breast; RXF 393 renal; SF-268 CNS; SF-295 CNS; SF-539 CNS; UACC-257 melanoma; M14 melanoma; HCT-15 colon; HT29 colon; SNB-75 CNS; PC-3 prostate; UACC-62 melanoma; LOX IMVI melanoma; SK-MEL-28 melanoma; SNB-19 CNS; SK-MEL-5 melanoma; U251 CNS.
Common to all, as to test: NCI-60 one-dose screen, 48 h (100 = growth as untreated, 0 = no growth, -100 = all killed)
What all share (conditions): 10 µM unless noted

Experimental findings from PubChem BioAssay (NCI) are described below.

Compounds without any hit were thinned out: in the full panel of roughly 83,000, 20% have a hit.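 Compound tested at a single concentration for 48 hours in 96-well plates; a percent growth value below 10 was scored as active.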 Values without a mark were called inactive. Activity calls are given as the source filed them.

`Oc1cccc2ccc(N/N=C/c3cc(CN4CCOCC4)c(O)c4ncccc34)nc12`: the growth with DU-145 prostate is 22.4%; in the assay with K-562 leukemia, 13.4%; with MALME-3M melanoma, 16.3%; with MDA-MB-231 breast, 20%; in the assay on RXF 393 renal, 10.4%; with SF-268 CNS it was 18.7%. The growth in the assay with SF-295 CNS was 17.5%; with SF-539 CNS it was 9.66% (active); in the assay with UACC-257 melanoma it was 17.8%; in the assay with M14 melanoma, 4.83% (active); in the assay on HCT-15 colon, 26.2%; with HT29 colon it was 17.6%. For the same compound, the growth in the assay with SNB-75 CNS was 35.9%; with PC-3 prostate, 28.5%; in the assay on UACC-62 melanoma it was 2.18% (active); in the assay on LOX IMVI melanoma it was -71.1% (active); with SK-MEL-28 melanoma, 24%.
As to `N#Cc1cnn(-c2nc3c(Cl)cccc3s2)c1N`, the growth in the assay with DU-145 prostate was 96%; in the assay with K-562 leukemia, 92.8%; with MALME-3M melanoma, 85.9%; in the assay on MDA-MB-231 breast, 60.6%; in the assay on RXF 393 renal it was 92.7%; in the assay on SF-268 CNS it was 87%. Besides, the growth with SF-295 CNS is 82.3%; with SF-539 CNS, 82.2%; in the assay with UACC-257 melanoma it was 102%; in the assay with M14 melanoma, 96.1%; in the assay on HCT-15 colon, 91.8%; in the assay with HT29 colon it was 84.8%. Besides, the growth in the assay on SNB-75 CNS is 77.7%; in the assay with SNB-19 CNS it was 94.8%; with SK-MEL-5 melanoma it was 90.8%; in the assay on UACC-62 melanoma it was 89.2%; with LOX IMVI melanoma, 81.4%; in the assay on SK-MEL-28 melanoma it was 102%.
Regarding `CSc1nc(Nc2cccc(NC(=O)CCl)c2)c(C#N)c(-c2cccc([N+](=O)[O-])c2)n1`, the growth was 13.4% in the assay on DU-145 prostate; 5.6% (active) in the assay with K-562 leukemia; 37.3% in the assay with MALME-3M melanoma; 68.4% in the assay with MDA-MB-231 breast; 43.7% with RXF 393 renal; 34% in the assay on SF-268 CNS. In addition, the growth with SF-295 CNS is 95.4%; in the assay with SF-539 CNS it was 73.3%; in the assay with UACC-257 melanoma, 84.6%; in the assay on M14 melanoma it was 48.7%; in the assay on HCT-15 colon, 17.5%; with HT29 colon, 17.7%. Besides, the growth with SNB-75 CNS was 30.5%; with PC-3 prostate, 30.5%; in the assay on SK-MEL-5 melanoma it was 34.3%; in the assay with UACC-62 melanoma, 41%; in the assay with LOX IMVI melanoma it was -69.2% (active); with SK-MEL-28 melanoma, 102%.
Consider `O=C1/C(=C/c2ccccc2)SC(=S)N1CCc1ccc(O)cc1`, for which the growth is 90.1% in the assay with DU-145 prostate; 90.9% with K-562 leukemia; 92.2% in the assay on MALME-3M melanoma; 87.3% in the assay on MDA-MB-231 breast; 101% in the assay on RXF 393 renal; 85.3% in the assay on SF-268 CNS. The growth was 97% in the assay on SF-295 CNS; 90.1% with SF-539 CNS; 98.9% in the assay on UACC-257 melanoma; 97.1% in the assay with M14 melanoma; 100% in the assay with HCT-15 colon; 102% in the assay on HT29 colon. For the same compound, the growth in the assay with SNB-75 CNS is 81.1%; with SNB-19 CNS, 90.4%; in the assay with SK-MEL-5 melanoma, 97%; with UACC-62 melanoma, 77%; in the assay with LOX IMVI melanoma it was 89.2%; in the assay with SK-MEL-28 melanoma, 103%.
`N#CN1CC[C@H](C(=O)Nc2cc3cc(C(N)=O)ccc3cn2)C1`: the growth in the assay on DU-145 prostate is 7.18% (active); in the assay on K-562 leukemia it was 2.99% (active); with MALME-3M melanoma, -21.8% (active); in the assay with MDA-MB-231 breast it was -0.49% (active); in the assay with RXF 393 renal, -52.3% (active); in the assay on SF-268 CNS, -9.68% (active). The growth in the assay on SF-295 CNS is 2.85% (active); in the assay with SF-539 CNS it was -35.9% (active); in the assay on UACC-257 melanoma it was -27.9% (active); with M14 melanoma it was -26.5% (active); in the assay on HCT-15 colon, 3.81% (active); in the assay on HT29 colon, -31.2% (active). Further, the growth in the assay with SNB-75 CNS was -28.4% (active); in the assay with U251 CNS, -2.5% (active); with PC-3 prostate it was 2.76% (active); with UACC-62 melanoma, -34.5% (active); with LOX IMVI melanoma, 4.7% (active); in the assay with SK-MEL-28 melanoma it was -9.92% (active).
For the compound `COc1ccc(-c2cc(=O)c3c(OC)c4ccoc4cc3o2)cc1`, the growth in the assay on DU-145 prostate was 106%; in the assay on K-562 leukemia, 88.2%; in the assay with MALME-3M melanoma, 113%; in the assay with MDA-MB-231 breast, 91.7%; with RXF 393 renal, 107%; with SF-268 CNS, 97.9%. In addition, the growth is 40.7% in the assay with SF-295 CNS; 105% in the assay on SF-539 CNS; 107% with UACC-257 melanoma; 115% in the assay on M14 melanoma; 92.4% with HCT-15 colon; 82.1% with HT29 colon. Further, the growth was 104% with SNB-75 CNS; 92.5% in the assay on U251 CNS; 86.1% with PC-3 prostate; 98.4% in the assay with UACC-62 melanoma; 95.1% in the assay on LOX IMVI melanoma; 118% in the assay on SK-MEL-28 melanoma.
Consider `CCN1CCC2(CC1)NC(=O)c1c(c3ccc(Cl)c(Cl)c3n1C)C2C#N` (stereo not drawn), for which the growth in the assay on DU-145 prostate is 72.7%; in the assay on K-562 leukemia, 23.3%; in the assay on MALME-3M melanoma, -6.1% (active); in the assay with MDA-MB-231 breast it was 60.5%; with RXF 393 renal, 76.6%; in the assay with SF-268 CNS, 51.4%. For the same compound, the growth with SF-295 CNS was 70.8%; in the assay with SF-539 CNS, 52%; with UACC-257 melanoma it was -5.12% (active); in the assay on M14 melanoma, -38.5% (active); in the assay on HCT-15 colon, 14.3%; in the assay on HT29 colon it was 7.28% (active). Besides, the growth is 51.2% with SNB-75 CNS; 84.9% in the assay with SNB-19 CNS; 47.1% in the assay with PC-3 prostate; -83.2% (active) in the assay with UACC-62 melanoma; 30.6% in the assay on LOX IMVI melanoma; -100% (active) in the assay on SK-MEL-28 melanoma.
As to `CN(Cc1cc(Cl)cc(Cl)c1O)Cc1cc(Cl)cc(Cl)c1O`, the growth is 68.9% in the assay with DU-145 prostate; 98.5% with K-562 leukemia; 92.7% with MALME-3M melanoma; 78.5% with MDA-MB-231 breast; 81.8% in the assay on RXF 393 renal; 62.6% in the assay on SF-268 CNS. For the same compound, the growth in the assay with SF-295 CNS is 58.1%; in the assay with SF-539 CNS it was 81.9%; in the assay on UACC-257 melanoma, 82.4%; with M14 melanoma, 71%; in the assay with HCT-15 colon, 40.5%; in the assay with HT29 colon, 94.1%. Also, the growth in the assay with SNB-75 CNS was 75.5%; with U251 CNS, 58.6%; in the assay with PC-3 prostate, 80.9%; in the assay with UACC-62 melanoma it was 64.8%; in the assay with LOX IMVI melanoma, 57.7%; in the assay with SK-MEL-28 melanoma, 86.9%.
